The record followed here is PubChem BioAssay (EPA / NIEHS).

Read-out in assay [1]: Monokine induced gamma interferon (MIG), CXCL9 (gene 4283)
As to the kind of experiment: BSK_hDFCGF_MIG: BioMAP Diversity Plus: hDFCGF Assay for Monokine induced gamma interferon (MIG) Biomarker Activity (AID 2283063). The conditions noted are these: primary human foreskin fibroblasts; actives raise or lower the signal. In short, it runs like this: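 ELISA read-out of MIG from primary human dermal fibroblasts 24 h post-dosing. Gain or loss of signal fitted bidirectionally, DMSO as baseline.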

Read-out in assay [2]: Matrix Metallopeptidase 1 (MMP1), MMP1 (gene 4312)
Description: BSK_hDFCGF_MMP1: BioMAP Diversity Plus: hDFCGF Assay for Matrix Metallopeptidase 1 (MMP1) Biomarker Activity (AID 2283064). The conditions noted are these: primary human foreskin fibroblasts; actives raise or lower the signal. In short, it runs like this: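 Primary human foreskin fibroblasts in the hDFCGF system were dosed with test chemical, and MMP1 was measured by ELISA 24 h later. Values come from bidirectional curve fitting against the DMSO baseline.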

Read-out in assay [3]: Vascular cell adhesion molecule 1 (VCAM1), VCAM1 (gene 7412)
As to the kind of experiment: BSK_hDFCGF_VCAM1: BioMAP Diversity Plus: hDFCGF Assay for Vascular cell adhesion molecule 1 (VCAM1) Biomarker Activity (AID 2283065).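 On AC50: VCAM-1 protein level quantified by ELISA after 24 h chemical exposure.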 The conditions noted are these: primary human foreskin fibroblasts; actives raise or lower the signal. The method in brief: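 Primary human foreskin fibroblasts (hDFCGF system) were dosed with chemical and VCAM-1 was measured by ELISA 24 h later. Bidirectional curve fitting used DMSO as negative control and activity baseline.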

Read-out in assay [4]: Intercellular Adhesion Molecule 1 (ICAM1), ICAM1 (gene 3383)
As to the kind of experiment: BSK_KF3CT_ICAM1: BioMAP Diversity Plus: KF3CT Assay for Intercellular Adhesion Molecule 1 (ICAM1) Biomarker Activity (AID 2283067). The conditions noted are these: primary human keratinocytes with fibroblasts; actives raise or lower the signal. In short, it runs like this:
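Human keratinocyte plus foreskin fibroblast primary co-culture was exposed to chemical for 24 h. ICAM-1 was then quantified by ELISA, and the data were fit bidirectionally against DMSO as the negative control and baseline.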

Read-out in assay [5]: Interferon-gamma inducible Protein 10 (IP10), CXCL10 (gene 3627)
As to the kind of experiment: BSK_KF3CT_IP10: BioMAP Diversity Plus: KF3CT Assay for Interferon-gamma inducible Protein 10 (IP10) Biomarker Activity (AID 2283068). The conditions noted are these: primary human keratinocytes with fibroblasts; actives raise or lower the signal. The method in brief: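 In a primary skin co-culture of keratinocytes and fibroblasts, IP-10 is quantified by ELISA at 24 h after dosing. SRB staining of parallel wells monitors overt toxicity. Curves are fitted both directions against DMSO.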

Assay [6] can be described thus: BSK_KF3CT_SRB: Viability Assessment in the BioMAP Diversity Plus: KF3CT Assay (AID 2283069).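 Further: total protein by sulforhodamine B staining as a cytotoxicity measure; read 24 h after compound addition.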 The conditions noted are these: primary human keratinocytes with fibroblasts. The method in brief: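 Human primary keratinocyte plus foreskin fibroblast co-culture exposed to chemicals for 24 h. Total protein measured by 0.1% sulforhodamine B staining after 10% TCA fixation, read at 560 nm; bidirectional fitting versus DMSO baseline.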

Read-out in assay [7]: Interleukin-1 alpha (IL1a), IL1A (gene 3552)
As to the kind of experiment: BSK_KF3CT_IL1a: BioMAP Diversity Plus: KF3CT Assay for Interleukin-1 alpha (IL1a) Biomarker Activity (AID 2283070). The conditions noted are these: primary human keratinocytes with fibroblasts; actives raise or lower the signal. The method in brief:
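Human keratinocyte plus foreskin fibroblast primary co-culture, sampled 24 h after chemical dosing. IL-1a measured by ELISA; responses fitted bidirectionally against DMSO baseline (negative control), so gain or loss of signal both count.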

Read-out in assay [8]: TIMP metallopeptidase inhibitor 2 (TIMP2), TIMP2 (gene 7077)
Description: BSK_KF3CT_TIMP2: BioMAP Diversity Plus: KF3CT Assay for TIMP metallopeptidase inhibitor 2 (TIMP2) Biomarker Activity (AID 2283071). The conditions noted are these: primary human keratinocytes with fibroblasts; actives raise or lower the signal. In short, it runs like this:
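Co-culture of human primary keratinocytes and foreskin fibroblasts, measured 24 h after chemical dosing. TIMP-2 quantified by ELISA and fitted in both directions relative to DMSO. Cytotoxicity checked in parallel cultures by SRB total-protein staining.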

Read-out in assay [9]: Transforming growth factor beta 1 (TGFb1), TGFB1 (gene 7040)
As to the kind of experiment: BSK_KF3CT_TGFb1: BioMAP Diversity Plus: KF3CT Assay for Transforming growth factor beta 1 (TGFb1) Biomarker Activity (AID 2283072). The conditions noted are these: primary human keratinocytes with fibroblasts; actives raise or lower the signal. The method in brief:
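Human keratinocyte/foreskin fibroblast co-culture; TGF-b1 measured by ELISA 24 h after dosing, fitted bidirectionally versus DMSO. Cytotoxicity checked in parallel cultures by total protein (SRB staining, 560 nm).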

Read-out in assay [10]: C-C motif chemokine 2 (Homo sapiens) (UniProt P13500)
Description: BSK_KF3CT_MCP1: BioMAP Diversity Plus: KF3CT Assay for Monocyte Chemoattractant Protein 1 (MCP1/CCL2) Biomarker Activity (AID 2283073). The conditions noted are these: primary human keratinocytes with fibroblasts; actives raise or lower the signal. The method in brief: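 Human keratinocyte plus foreskin fibroblast primary co-culture exposed to chemical for 24 h. MCP-1 levels measured by ELISA. Bidirectional curve fitting relative to DMSO negative control as baseline.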

Read-out in assay [11]: Matrix Metallopeptidase 9 (MMP9), MMP9 (gene 4318)
As to the kind of experiment: BSK_KF3CT_MMP9: BioMAP Diversity Plus: KF3CT Assay for Matrix Metallopeptidase 9 (MMP9) Biomarker Activity (AID 2283074).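 On AC50: MMP9 protein level quantified by ELISA in the co-culture.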 The conditions noted are these: primary human keratinocytes with fibroblasts; actives raise or lower the signal. In short, it runs like this:
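Keratinocyte plus foreskin fibroblast human primary skin co-culture was dosed with chemical and MMP-9 was quantified by ELISA 24 h later. Bidirectional curve fitting used DMSO as negative control and activity baseline.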

Read-out in assay [12]: urokinase plasminogen activator (uPA), PLAU (gene 5328)
As to the kind of experiment: BSK_KF3CT_uPA: BioMAP Diversity Plus: KF3CT Assay for urokinase plasminogen activator (uPA) Biomarker Activity (AID 2283075). The conditions noted are these: primary human keratinocytes with fibroblasts; actives raise or lower the signal. The method in brief:
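Human keratinocyte plus foreskin fibroblast primary co-culture exposed to chemical for 24 h. uPA levels were quantified by ELISA, and activity was fitted bidirectionally against a DMSO negative-control baseline.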

Read-out in a further assay: CD40, CD40 (gene 958)
Description: BSK_LPS_CD40: BioMAP Diversity Plus: LPS Assay for CD40 Biomarker Activity (AID 2283076). The conditions noted are these: primary human HUVEC with PBMC; actives raise or lower the signal. In short, it runs like this: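 Primary human umbilical vein endothelial cells co-cultured with peripheral blood mononuclear cells, LPS-stimulated, were dosed with chemical and read 24 h later. CD40 levels were measured by ELISA and fitted bidirectionally against DMSO as negative control and baseline.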

Read-out in assay [13]: Interleukin-8 (IL8), CXCL8 (gene 3576)
As to the kind of experiment: BSK_LPS_IL8: BioMAP Diversity Plus: LPS Assay for Interleukin-8 (IL8) Biomarker Activity (AID 2283078). The conditions noted are these: primary human HUVEC with PBMC; actives raise or lower the signal. In short, it runs like this:
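Human umbilical vein endothelial cells co-cultured with PBMC were stimulated with LPS; IL-8 levels were measured by ELISA 24 h after chemical dosing. Activity was fitted bidirectionally against DMSO as negative control and baseline.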

The nature of assay [14]: BSK_LPS_SRB: Viability Assessment in the BioMAP Diversity Plus: LPS Assay (AID 2283079).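 Further: total protein by sulforhodamine B absorbance as a cytotoxicity measure; measured one day after compound addition.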 The conditions noted are these: primary human HUVEC with PBMC. The method in brief: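 Human umbilical vein endothelial cells co-cultured with PBMC (LPS system) were dosed for 24 h. Total protein was stained with 0.1% sulforhodamine B after 10% TCA fixation, read at 560 nm, and fitted bidirectionally against DMSO baseline.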

Read-out in assay [15]: Interleukin-1 alpha (IL1a), IL1A (gene 3552)
Description: BSK_LPS_IL1a: BioMAP Diversity Plus: LPS Assay for Interleukin-1 alpha (IL1a) Biomarker Activity (AID 2283080). The conditions noted are these: primary human HUVEC with PBMC; actives raise or lower the signal. The method in brief: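 Human umbilical vein endothelial cells co-cultured with peripheral blood mononuclear cells were LPS-stimulated and exposed to test chemicals for 24 h. IL-1 alpha was quantified by ELISA, with bidirectional curve fitting against DMSO as the negative control and baseline.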

Read-out in assay [16]: Plasminogen activator inhibitor-1 (PAI1), SERPINE1 (gene 5054)
As to the kind of experiment: BSK_hDFCGF_PAI1: BioMAP Diversity Plus: hDFCGF Assay for Plasminogen activator inhibitor-1 (PAI1) Biomarker Activity (AID 2283066). The conditions noted are these: primary human foreskin fibroblasts; actives raise or lower the signal. In short, it runs like this:
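Human foreskin fibroblast primary cells, 24 h chemical exposure; PAI-1 measured by ELISA. Bidirectional fitting relative to DMSO; parallel cultures stained with SRB for total protein to flag overt cytotoxicity.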

Read-out in assay [17]: E-selectin (Homo sapiens) (UniProt P16581)
Description: BSK_LPS_Eselectin: BioMAP Diversity Plus: LPS Assay for Eselectin Biomarker Activity (AID 2283077). The conditions noted are these: primary human HUVEC with PBMC; actives raise or lower the signal. In short, it runs like this: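 Human umbilical vein endothelial cells co-cultured with peripheral blood mononuclear cells under LPS stimulation; E-selectin measured by ELISA 24 h after chemical dosing. Activity fitted bidirectionally against DMSO as negative control and baseline.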

A short description of assay [18]: BSK_LPS_PGE2: BioMAP Diversity Plus: LPS Assay for Prostaglandin E2 (PGE2) Biomarker Activity (AID 2283082). The conditions noted are these: primary human HUVEC with PBMC; actives raise or lower the signal. The method in brief: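 HUVEC plus human PBMC co-culture stimulated with LPS; secreted PGE2 quantified by ELISA 24 h after chemical dosing. Activity fitted bidirectionally against DMSO baseline; parallel SRB staining (0.1% SRB after 10% TCA fixation, 560 nm) flags overt cytotoxicity.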

Read-out in assay [19]: Monocyte Chemoattractant Protein-1 (MCP1), CCL2 (gene 6347)
As to the kind of experiment: BSK_LPS_MCP1: BioMAP Diversity Plus: LPS Assay for Monocyte Chemoattractant Protein-1 (MCP1) Biomarker Activity (AID 2283081).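 Further: secreted MCP-1 protein quantified by ELISA in culture supernatant.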 The conditions noted are these: primary human HUVEC with PBMC; actives raise or lower the signal. The method in brief:
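HUVEC plus PBMC co-culture (human primary cells, LPS system) exposed to test chemical for 24 h; MCP-1 measured by ELISA. Bidirectional curve fitting against DMSO baseline; parallel SRB total-protein staining flags overt cytotoxicity.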

Broadly, the AC50 is the concentration giving half of the maximal activity seen.

Molecules are shown by their SMILES. Calls of active or inactive are those of the source. How the source made its calls: active means hit-call score of the fitted dose curve at least 0.9, where 1 is the maximum; inactive means score below 0.9.

Chain of E-selectin (Homo sapiens) (P16581 whole entry, looked up): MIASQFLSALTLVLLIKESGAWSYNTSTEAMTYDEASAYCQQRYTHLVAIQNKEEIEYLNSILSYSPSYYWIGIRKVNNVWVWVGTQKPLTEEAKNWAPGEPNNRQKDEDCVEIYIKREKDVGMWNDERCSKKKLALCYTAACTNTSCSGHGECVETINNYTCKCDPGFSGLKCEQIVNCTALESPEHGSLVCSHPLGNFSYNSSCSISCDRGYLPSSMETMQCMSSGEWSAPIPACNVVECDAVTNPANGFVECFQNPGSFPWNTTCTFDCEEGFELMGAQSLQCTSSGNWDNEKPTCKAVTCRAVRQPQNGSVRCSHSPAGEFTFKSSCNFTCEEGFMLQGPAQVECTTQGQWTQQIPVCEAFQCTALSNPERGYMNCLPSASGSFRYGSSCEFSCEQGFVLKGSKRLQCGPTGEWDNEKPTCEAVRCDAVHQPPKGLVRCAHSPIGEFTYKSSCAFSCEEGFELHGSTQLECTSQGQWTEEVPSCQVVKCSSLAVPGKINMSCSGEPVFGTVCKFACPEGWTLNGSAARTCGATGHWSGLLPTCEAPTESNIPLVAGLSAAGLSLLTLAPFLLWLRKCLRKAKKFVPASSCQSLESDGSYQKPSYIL

Take `O=C(O)c1cccc(N(Cc2cccnc2)c2ccc(OC(F)F)c(OC(F)F)c2)c1`: the outcome in assay [1], in assay [2], in assay [4], in assay [5], in assay [6] and in assay [7] was inactive. In addition, the outcome is “inactive” in assay [8]; “inactive” in [9]; “inactive” in [10]; “inactive” in assay [11]; “inactive” in [12]; “inactive” in the assay with CD40, CD40 (gene 958). In addition, in assay [14], the outcome was inactive. For the same molecule, the values for the AC50 in assay [3], in [13] and in assay [15] were 1.27 µM (active), 9.79 µM (active) and 20 µM (active), respectively.

Consider `CN(C)c1ccc(Cc2ccc(N(C)C)cc2)cc1`, for which the outcome in assay [1], in assay [3], in assay [16], in [4], in assay [5] and in assay [6] was inactive. For the same molecule, the result in [7], in [8], in [9], in assay [10], in [11] and in assay [12] was inactive. The outcome in the assay with CD40, CD40 (gene 958) was “inactive”; in assay [17], “inactive”; in [14], “inactive”; in [15], “inactive”. Also, the half-maximal activity concentration (AC50) was 20 µM (active) in [2], 20 µM (active) in assay [13] and 5.6 µM (active) in assay [18].

In the case of `CCOC(=O)c1ccc(C2CCC(NC[C@H](O)COc3ccc(O)c(NS(C)(=O)=O)c3)CC2)cc1` (some centres undefined), the AC50 is 24.7 µM (active) in [1]; 15.7 µM (active) in assay [2]; 8.27 µM (active) in assay [3]; 18.7 µM (active) in assay [9]; 27.2 µM (active) in assay [11]; 30.9 µM (active) in assay [13]. For the same molecule, the concentration at half-maximal activity (AC50) in [14] is 26.1 µM (active); in assay [15] it was 29.9 µM (active); in assay [19], 34.1 µM (active). In addition, the outcome in assay [4], in [5], in assay [6], in assay [7], in assay [8] and in assay [10] was inactive. Moreover, the outcome in assay [12] is “inactive”; with CD40, CD40 (gene 958), “inactive”; in assay [17] it was “inactive”; in assay [18], “inactive”.
